PubChem BioAssay (EPA / NIEHS)
The source holds several records for some structures; these can differ, active in one and inactive in another. The source made the active and inactive calls. The calls were made as follows: active = hit-call score of the fitted dose curve at least 0.9, where 1 is the maximum; inactive = score below 0.9.

Columns and labels:
[1] = target: Transcription factor E2F1 (Homo sapiens) (UniProt Q01094); assay: ATG_E2F_CIS: Attagene CIS-FACTORIAL HepG2 Assay for human E2F Transcription Factor 1 (AID 2282935); conditions: HepG2 Attagene cis-reporter, E2F reporter RNA transcripts; actives raise or lower the signal
How it was run: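 Multiplexed cis-reporter assay: HepG2, transient transfection, 24 h dosing, mRNA quantitation by labeled RT-PCR and CE.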

[2] = ATG_E_Box_CIS: Attagene CIS-FACTORIAL HepG2 Assay for human Enhancer Box (E-box) (AID 2282936); conditions: HepG2 E-box cis-reporter transcription, actives raise or lower the signal
How it was run: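 Multiplexed CIS reporter system in transiently transfected HepG2 cells measures native transcription factor activity. Reporter RNA after 24 h exposure is profiled by RT-PCR-capillary electrophoresis.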

[3] = ATG_M_61_CIS: Attagene CIS-FACTORIAL HepG2 Assay for M61 Transcription Factor (Internal Marker) (AID 2282937); conditions: HepG2 Attagene CIS-FACTORIAL M61 internal marker reporter; actives raise or lower the signal
How it was run: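 This endpoint serves as an internal background control within a multiplexed HepG2 cis-reporter panel. Cells are exposed for 24 h; reporter mRNA is amplified, fluorescently labelled and sized by capillary electrophoresis, with DMSO as negative control.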

[4] = ATG_EGR_CIS: Attagene CIS-FACTORIAL HepG2 Assay for human Early Growth Response 1 (EGR1) (AID 2282938); conditions: HepG2 Attagene CIS-FACTORIAL EGR reporter mRNA; actives raise or lower the signal
How it was run: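 HepG2, transient MRTU transfection (cis promoters), 24 h compound. RNA → RT (oligo-dT) → PCR → 6-FAM labelling → HpaI cut → CE fluorescence. Bidirectional fit, DMSO baseline.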

[5] = ATG_M_19_CIS: Attagene CIS-FACTORIAL HepG2 Assay for M19 Transcription Factor (Internal Marker) (AID 2282939); conditions: HepG2 Attagene CIS-FACTORIAL M19 internal marker reporter; actives raise or lower the signal
How it was run: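 Background-control endpoint from a multiplexed HepG2 reporter panel. Cells carrying cis-regulated reporter constructs are treated 24 h, then reporter transcripts are amplified, fluorescently labelled and sized by capillary electrophoresis. DMSO defines baseline.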

[6] = ATG_ERE_CIS: Attagene CIS-FACTORIAL HepG2 Assay for Estrogen Response Element (ERE) (AID 2282940); conditions: HepG2 ERE cis-reporter, Attagene RNA transcript; actives raise or lower the signal
How it was run: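 Cells used were human hepatoma HepG2, transfected with multiple reporter transcription units under cis-regulatory promoters. Reporter mRNA, read 24 h post-dosing via fluorescent RT-PCR products on capillary electrophoresis, was fitted bidirectionally relative to DMSO.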

[7] = ATG_Ets_CIS: Attagene CIS-FACTORIAL HepG2 Assay for human Erythroblast Transformation Specific (ETS) (AID 2282941); conditions: HepG2 ETS cis-reporter transcription, actives raise or lower the signal
How it was run: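 Human HepG2 hepatoma cells were transiently transfected with promoter-driven reporter constructs and treated for 24 hours. Reporter transcripts were quantified by RT-PCR with fluorescent primer extension; bidirectional curve fitting used DMSO as reference.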

[8] = target: Hepatocyte nuclear factor 3-beta (Homo sapiens) (UniProt Q9Y261); assay: ATG_FoxA2_CIS: Attagene CIS-FACTORIAL HepG2 Assay for human Forkhead box A2 (FOXA2) (AID 2282942); conditions: HepG2 cis-reporter transcription factor activity, 24 h; actives raise or lower the signal
How it was run: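 Cells: HepG2, transient multiplex reporter transfection. Exposure 24 h. Detection: reporter-specific RT-PCR, fluorescent labelling, restriction digest, capillary electrophoresis. Analysis: bidirectional curve fit, DMSO as negative control.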

[9] = ATG_FoxO_CIS: Attagene CIS-FACTORIAL HepG2 Assay for human Forkhead box O (FoxO) (AID 2282943); conditions: HepG2 Attagene cis-reporter, FoxO element, mRNA; actives raise or lower the signal
How it was run: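 HepG2 cells transiently transfected with cis-promoter-driven multiple reporter transcription units; 24 h after chemical dosing, reporter mRNA quantified by RT-PCR, fluorescent primer extension, HpaI digestion and capillary electrophoresis. Bidirectional fitting versus DMSO baseline.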

[10] = ATG_GATA_CIS: Attagene CIS-FACTORIAL HepG2 Assay for human GATA Binding Protein (AID 2282944); conditions: HepG2 GATA cis-element reporter, Attagene multiplex mRNA; actives raise or lower the signal
How it was run: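 Endogenous transcription factor activity was captured through cis-promoter-driven reporters in transfected HepG2 cells. After 24 h exposure, reporter transcripts were quantified by RT-PCR with fluorescent capillary electrophoresis, and responses fitted both directions against DMSO.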

[11] = ATG_GLI_CIS: Attagene CIS-FACTORIAL HepG2 Assay for human Zinc Finger Protein GLI1 (AID 2282945); conditions: HepG2, Attagene cis-factorial reporter mRNA, GLI element; actives raise or lower the signal
How it was run: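 HepG2 cells transiently transfected with cis-promoter multiplexed reporter units report endogenous transcription factor activity. After 24 h chemical exposure, reporter mRNA was quantified by RT-PCR, 6-FAM labelling, HpaI digestion and capillary electrophoresis, with bidirectional fitting against DMSO.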

[12] = target: Bile acid receptor (Homo sapiens) (UniProt Q96RI1); assay: ATG_IR1_CIS: Attagene CIS-FACTORIAL HepG2 Assay for human Nuclear Receptor Subfamily 1 Group H Member 4 (NR1H4), IR1 submotif (AID 2282946); conditions: IR1 reporter transcription, actives raise or lower the signal
How it was run: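 Transient MRTU transfection, HepG2; 24 h dosing; RNA → RT-PCR → 6-FAM primer extension → HpaI digest → capillary electrophoresis fluorescence. Gain/loss of signal fitted relative to DMSO.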

[13] = ATG_GRE_CIS: Attagene CIS-FACTORIAL HepG2 Assay for human Glucocorticoid Response Elements (GRE) (AID 2282947); conditions: HepG2 GRE cis-reporter, Attagene multiplex mRNA; actives raise or lower the signal
How it was run: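 Following 24 h chemical exposure of transiently transfected HepG2 cells, total RNA was reverse-transcribed and reporter cDNA amplified, fluorescently labelled and sized by capillary electrophoresis. Signal gain or loss was fitted relative to DMSO vehicle.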

[14] = ATG_ISRE_CIS: Attagene CIS-FACTORIAL HepG2 Assay for human Interferon Regulatory Factor 1 (IRF1) binding to an Interferon-Stimulated Response Element (ISRE) (AID 2282948); conditions: HepG2 ISRE cis-reporter (Attagene), mRNA transcription readout; actives raise or lower the signal
How it was run: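 Cell-based cis-reporter assay; HepG2; 24 h exposure; reporter mRNA by RT-PCR plus capillary electrophoresis fluorescence; activity in either direction scored relative to DMSO.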

[15] = ATG_M_32_CIS: Attagene CIS-FACTORIAL HepG2 Assay for M32 Transcription Factor (Internal Marker) (AID 2282949); conditions: HepG2 Attagene cis-factorial M32 reporter, mRNA; actives raise or lower the signal;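 also: background control marker of the multiplexed CIS panel rather than a real target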
How it was run: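 HepG2 cells transiently transfected with multiplexed cis-regulated reporter units, dosed 24 h. Reporter mRNA quantified by RT-PCR, 6-FAM labelling, HpaI digestion and capillary electrophoresis; bidirectional fit vs DMSO.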

[16] = ATG_M_06_CIS: Attagene CIS-FACTORIAL HepG2 Assay for M06 Transcription Factor (Internal Marker) (AID 2282950); conditions: HepG2 Attagene CIS-FACTORIAL M06 internal marker reporter; actives raise or lower the signal
How it was run: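 Steps: transfect HepG2 with multiplexed cis-element reporter constructs; dose chemical 24 h; extract RNA with DNase treatment; reverse-transcribe, PCR-amplify, 6-FAM label, HpaI digest; separate fragments by capillary electrophoresis. Activity fitted both directions versus DMSO.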

[17] = target: Hypoxia-inducible factor 1-alpha (Homo sapiens) (UniProt Q16665); assay: ATG_HIF1a_CIS: Attagene CIS-FACTORIAL HepG2 Assay for human Hypoxia Inducible Factor 1 (HIF1A) (AID 2282951); conditions: HepG2 Attagene cis-factorial HIF1a reporter transcription; actives raise or lower the signal
How it was run: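 HepG2, transient cis-reporter library, 24 h dosing. RNA → RT (oligo dT) → PCR → 6-FAM primer extension → HpaI → CE. Bidirectional curve fit vs DMSO.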

[18] = target: Hepatocyte nuclear factor 6 (Homo sapiens) (UniProt Q9UBC0); assay: ATG_HNF6_CIS: Attagene CIS-FACTORIAL HepG2 Assay for human Hepatocyte Nuclear Factor 6 (HNF6) (AID 2282952); conditions: HepG2 Attagene cis-factorial HNF6 reporter transcription; actives raise or lower the signal
How it was run: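 Transiently transfected HepG2 cells expressing cis-regulated reporter transcription units were exposed to chemical for 24 h in a 24-well format. Reporter transcript abundance was determined by fluorescence capillary electrophoresis.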

[19] = target: Heat shock factor protein 1 (Homo sapiens) (UniProt Q00613); assay: ATG_HSE_CIS: Attagene CIS-FACTORIAL HepG2 Assay for human Heat Shock Transcription Factor 1 (HSE) (AID 2282953); conditions: HepG2 HSE cis-reporter, Attagene RNA transcription; actives raise or lower the signal
How it was run: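 Cells were transfected with cis-element-driven reporter constructs, dosed for 24 h, then total RNA was reverse-transcribed and reporter cDNA amplified, FAM-labelled and digested with HpaI. Fragments were resolved by capillary electrophoresis; gain or loss was fitted against DMSO.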

[20] = ATG_MRE_CIS: Attagene CIS-FACTORIAL HepG2 Assay for human Metal Responsive Element (MRE) (AID 2282954); conditions: HepG2 MRE cis-reporter transcription, Attagene multiplex; actives raise or lower the signal
How it was run: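 Step one: transfect HepG2 with cis-regulated reporter units. Step two: dose 24 h. Step three: isolate RNA, RT-PCR, 6-FAM label, HpaI digest, capillary electrophoresis. Fit bidirectionally to DMSO.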

Measured: AC50

Hypoxia-inducible factor 1-alpha (Homo sapiens), sequence (Q16665 whole entry, looked up): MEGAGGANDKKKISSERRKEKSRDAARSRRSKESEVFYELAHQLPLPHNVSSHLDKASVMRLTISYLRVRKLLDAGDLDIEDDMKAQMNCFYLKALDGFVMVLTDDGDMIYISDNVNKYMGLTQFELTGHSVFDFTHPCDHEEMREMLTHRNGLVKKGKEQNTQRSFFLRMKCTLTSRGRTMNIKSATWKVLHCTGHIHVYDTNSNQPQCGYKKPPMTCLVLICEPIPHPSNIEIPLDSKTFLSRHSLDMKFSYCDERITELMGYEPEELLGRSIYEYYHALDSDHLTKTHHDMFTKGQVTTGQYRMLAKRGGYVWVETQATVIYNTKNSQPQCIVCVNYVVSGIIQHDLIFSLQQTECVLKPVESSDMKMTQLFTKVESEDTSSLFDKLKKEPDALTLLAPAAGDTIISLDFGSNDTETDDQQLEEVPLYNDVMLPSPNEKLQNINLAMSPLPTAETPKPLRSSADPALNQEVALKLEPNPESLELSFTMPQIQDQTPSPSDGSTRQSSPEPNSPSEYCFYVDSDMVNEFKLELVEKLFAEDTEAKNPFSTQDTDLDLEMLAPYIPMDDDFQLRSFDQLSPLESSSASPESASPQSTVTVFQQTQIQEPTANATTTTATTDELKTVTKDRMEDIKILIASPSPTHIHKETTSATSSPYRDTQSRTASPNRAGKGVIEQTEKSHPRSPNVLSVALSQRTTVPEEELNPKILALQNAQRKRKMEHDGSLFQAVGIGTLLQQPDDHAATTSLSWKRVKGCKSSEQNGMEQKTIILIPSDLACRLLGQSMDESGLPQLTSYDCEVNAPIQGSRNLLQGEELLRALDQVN
Transcription factor E2F1 (Homo sapiens), sequence (Q01094 whole entry, looked up): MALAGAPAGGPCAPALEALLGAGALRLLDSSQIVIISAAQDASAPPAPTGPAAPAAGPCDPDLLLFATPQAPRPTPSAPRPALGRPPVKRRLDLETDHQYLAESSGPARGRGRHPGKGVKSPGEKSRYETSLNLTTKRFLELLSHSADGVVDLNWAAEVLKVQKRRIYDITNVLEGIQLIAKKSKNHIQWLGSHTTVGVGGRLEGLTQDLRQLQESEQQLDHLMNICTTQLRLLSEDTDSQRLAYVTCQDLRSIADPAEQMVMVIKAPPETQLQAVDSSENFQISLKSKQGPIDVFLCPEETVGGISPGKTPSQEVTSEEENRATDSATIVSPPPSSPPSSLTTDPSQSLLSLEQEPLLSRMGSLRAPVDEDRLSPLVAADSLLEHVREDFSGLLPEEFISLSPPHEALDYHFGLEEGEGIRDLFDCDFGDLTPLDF
Bile acid receptor (Homo sapiens), sequence (Q96RI1 whole entry, looked up): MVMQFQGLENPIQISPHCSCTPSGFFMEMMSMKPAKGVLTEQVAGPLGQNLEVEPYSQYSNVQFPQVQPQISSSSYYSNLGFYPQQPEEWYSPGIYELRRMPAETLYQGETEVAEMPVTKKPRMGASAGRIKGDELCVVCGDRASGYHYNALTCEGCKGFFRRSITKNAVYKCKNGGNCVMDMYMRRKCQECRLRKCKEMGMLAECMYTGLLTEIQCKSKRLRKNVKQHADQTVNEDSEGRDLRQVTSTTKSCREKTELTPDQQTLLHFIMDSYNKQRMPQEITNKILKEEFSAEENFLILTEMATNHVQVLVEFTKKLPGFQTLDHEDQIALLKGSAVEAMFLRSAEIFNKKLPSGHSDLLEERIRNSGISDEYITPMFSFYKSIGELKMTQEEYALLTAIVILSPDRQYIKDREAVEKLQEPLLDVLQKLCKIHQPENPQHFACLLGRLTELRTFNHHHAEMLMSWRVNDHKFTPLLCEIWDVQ
Hepatocyte nuclear factor 3-beta (Homo sapiens), sequence (Q9Y261 whole entry, looked up): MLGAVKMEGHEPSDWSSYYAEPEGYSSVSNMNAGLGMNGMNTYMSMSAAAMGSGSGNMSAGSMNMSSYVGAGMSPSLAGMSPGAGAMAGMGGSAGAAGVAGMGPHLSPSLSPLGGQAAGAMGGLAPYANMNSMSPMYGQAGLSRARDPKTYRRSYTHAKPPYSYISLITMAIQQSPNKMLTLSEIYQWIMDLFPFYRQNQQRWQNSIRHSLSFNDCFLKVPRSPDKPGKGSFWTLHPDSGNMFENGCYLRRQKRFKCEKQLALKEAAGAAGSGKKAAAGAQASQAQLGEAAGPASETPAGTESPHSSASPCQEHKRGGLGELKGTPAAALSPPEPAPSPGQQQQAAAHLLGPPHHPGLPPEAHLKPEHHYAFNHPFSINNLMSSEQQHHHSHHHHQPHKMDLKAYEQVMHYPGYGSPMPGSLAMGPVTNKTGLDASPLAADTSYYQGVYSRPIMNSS
Heat shock factor protein 1 (Homo sapiens), sequence (Q00613 whole entry, looked up, the tested form may be a part): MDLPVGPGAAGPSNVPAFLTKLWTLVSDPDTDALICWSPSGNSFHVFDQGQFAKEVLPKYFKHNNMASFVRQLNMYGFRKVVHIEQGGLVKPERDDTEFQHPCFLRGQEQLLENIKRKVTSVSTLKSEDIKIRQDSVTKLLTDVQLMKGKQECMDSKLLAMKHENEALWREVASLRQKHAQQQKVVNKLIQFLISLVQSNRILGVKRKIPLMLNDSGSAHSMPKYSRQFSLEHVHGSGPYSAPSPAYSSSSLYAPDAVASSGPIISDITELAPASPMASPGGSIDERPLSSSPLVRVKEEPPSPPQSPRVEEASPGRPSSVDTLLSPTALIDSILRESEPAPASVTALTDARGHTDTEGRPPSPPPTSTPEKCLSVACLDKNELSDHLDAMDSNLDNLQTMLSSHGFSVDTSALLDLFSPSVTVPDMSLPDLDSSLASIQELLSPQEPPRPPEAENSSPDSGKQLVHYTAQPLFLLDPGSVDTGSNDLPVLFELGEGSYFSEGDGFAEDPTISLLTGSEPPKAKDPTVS
Hepatocyte nuclear factor 6 (Homo sapiens), sequence (Q9UBC0 whole entry, looked up): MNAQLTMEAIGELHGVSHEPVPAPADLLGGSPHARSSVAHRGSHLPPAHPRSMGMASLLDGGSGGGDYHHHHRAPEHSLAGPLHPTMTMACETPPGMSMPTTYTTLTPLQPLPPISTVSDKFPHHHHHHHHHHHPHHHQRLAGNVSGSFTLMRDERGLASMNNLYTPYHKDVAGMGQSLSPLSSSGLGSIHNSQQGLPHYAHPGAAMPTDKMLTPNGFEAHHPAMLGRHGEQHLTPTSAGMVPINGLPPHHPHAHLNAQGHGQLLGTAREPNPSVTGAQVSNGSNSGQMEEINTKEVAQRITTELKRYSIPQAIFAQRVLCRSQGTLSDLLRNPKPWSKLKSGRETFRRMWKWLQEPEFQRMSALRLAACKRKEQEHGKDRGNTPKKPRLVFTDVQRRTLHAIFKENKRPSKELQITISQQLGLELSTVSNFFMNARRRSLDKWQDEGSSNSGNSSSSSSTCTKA

NC(=O)C(F)(F)C(F)(F)F
inactive: all assays above

COP(=O)(CCC(=O)NCO)OC
inactive: all assays above

c1ccc2c(c1)sc1ccccc12
active: [6] 125 µM
inactive: all other assays above

CNC(=O)Oc1ccc(N(C)C)c(C)c1
inactive: all assays above

CC1=C(C(=O)Nc2ccccc2)S(=O)(=O)CCO1
active: [2] 21.8 µM | [4] 10.7 µM | [12] 58.6 µM | [14] 30.2 µM | [17] 27.2 µM | [18] 45.4 µM | [20] 9.73 µM
inactive: all other assays above

CC(C)(C)N(NC(=O)c1ccc(Cl)cc1)C(=O)c1ccccc1
inactive: all assays above

CCOP(=S)(NC(C)C)Oc1ccccc1C(=O)OC(C)C (configuration not stated)
active: [6] 11.3 µM | [12] 26.5 µM | [14] 41.7 µM | [20] 59.9 µM
not listed: [19]
inactive: all other assays above

OCC(F)(F)OC(F)(F)C(F)(F)OC(F)(F)C(F)(F)OC(F)(F)F
inactive: [1] | [2] | [3] | [4] | [5] | [6] | [7] | [8] | [9] | [10] | [11] | [12] | [13] | [14] | [15] | [16] | [17] | [18] | [19] | [20]
active: [6] 5.62 µM | [14] 90 µM | [19] 75.6 µM | [20] 75.7 µM

CCOC(=O)c1ccccc1N
not listed: [19]
inactive: all other assays above

CC(=O)CCc1ccc2c(c1)OCO2
inactive: all assays above

ClC(Cl)(Cl)c1ccccc1
active: [6] 45.1 µM
inactive: all other assays above

CC(=O)c1ccc(-c2ccccc2)cc1
active: [6] 6.56 µM
inactive: all other assays above

CCCCN(CC)C(=O)SCCC
inactive: all assays above
